Screening results (PubChem BioAssay)
Tau fibril FP: blocks human tau fibril formation measured by polarization | P10636 | Potency, µM (highest dose often 57.7 µM), without a hit: top-dose activity, negative = inhibition, most hits filed as inhibitors | AID 1468 | actives 0.39% (n = 280,000) | K18 P301L tau heparin fibrillization, Alexa594 FP, 6 h; also: potency is read from the fitted curve at half-maximal effect; nearly all actives have a fitted effect of over 55% in size
Target sequence (P10636 561-689 P618L limits assumed): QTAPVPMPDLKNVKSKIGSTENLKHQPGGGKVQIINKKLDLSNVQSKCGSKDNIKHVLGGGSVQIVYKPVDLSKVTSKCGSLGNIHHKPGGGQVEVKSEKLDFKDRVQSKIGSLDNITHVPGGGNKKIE
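Heparin (20 uM) drove fibril formation of recombinant tau K18 P301L, 15 uM unlabeled with 0.24 uM Alexa 594 label, for 6 hr at 37 C in 100 mM sodium acetate pH 7. Fluorescence polarization (555/632 nm) read 1 hr after 30 uM ThT.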
FBPA coupling cs: counter-screen for Giardia aldolase inhibitors: coupling enzyme system. AID 2472. actives 0.67% (n = 290,000). activity change, negative = inhibition, % at 58.2 µM, hits read low. coupling enzyme system counterscreen, AmpLite Red fluorescence; in the data active = activity change below about -30%
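Coupling enzymes only (glyceraldehyde-3-phosphate) + compound, at 57.5 uM final, 10 min RT; add substrate/coupling/AmpLite Red mix, 20 min RT; fluorescence ex 525/em 598 nm. Actives flag coupling-system interference.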
Tau fluor cs: counter-screen for tau fibril formation inhibitors; actives 0.93% (n = 280,000); AID 1463; Potency, µM (series often up to 57.7 µM), for the others: at the highest dose activity change, negative = decrease; tau K18 P301L Alexa594 fluorescence, heparin fibrillization; also: potency is read from the fitted curve at half-maximal effect; nearly all actives have a fitted effect of over 55% in size
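Human K18 P301L tau (15 uM unlabeled plus 0.24 uM Alexa 594-labeled, final) in 100 mM sodium acetate pH 7 was mixed with compound and 20 uM heparin and incubated 6 hr at 37 C.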
Tau ThT inhib: tau fibrillization inhibition (ThT binding); P10636; Potency, µM (highest dose often 57.4 µM), for the others: top-dose activity, negative = inhibition, most hits filed as inhibitors; recombinant tau K18 P301L, heparin-induced fibrillization, ThT fluorescence; actives 2.1% (n = 270,000); also: potency is read from the fitted curve at half-maximal effect; nearly all actives have a fitted effect of over 55% in size
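Using a mix of unlabeled (15 uM) and Alexa 594-labeled (0.24 uM) tau K18 P301L, heparin-triggered fibrillization over 6 hr at 37 C was scored by ThT fluorescence.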
USP1 inh: blocks the human USP1/UAF1 deubiquitinase complex. O94782. recombinant USP1/UAF1, Ub-Rhodamine cleavage fluorescence. actives 0.23% (n = 390,000). Potency, µM (top dose mostly 57.1 µM), without a hit: top-dose activity change, negative = inhibition, usual class: inhibitors; also: potency is read from the fitted curve at half-maximal effect; nearly all actives have a fitted effect of over 60% in size
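Step one: compound is pinned into 1nM USP1/UAF1 in HEPES pH 7.8 buffer with TCEP. Step two: 15 min room-temperature incubation. Step three: Ub-Rho (150nM final) starts cleavage, tracked by fluorescence over six one-minute reads.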
Starred values were filed as active, the others as inactive; i = inactive; ? = inconclusive; . = not tested or not shown; [ ] = another dose, or the depositor's remark. In the library only some 2.3% were active in any assay of this set; here they are far more common. Unless noted, calls follow the shape of the dose curve; as a rule, active = well fitted curve in the direction sought with a large enough effect; inconclusive = small, poorly fitted or top-dose-only effect, or another doubt; inactive = no such curve, though single readings can be large; an effect the other way counts as inactive or inconclusive. % is scaled to controls: 0 for no effect and ±100 for the full control effect.

SMILES	Tau fibril FP	FBPA coupling cs	Tau fluor cs	Tau ThT inhib	USP1 inh
Cc1ccc2oc(=O)c(-c3ccc(O)cc3)c(C)c2c1	.	.	.	.	-17.0%
Cn1nnnc1SCCNCc1ccc(OCc2ccc(Cl)cc2)cc1	-4.6%	.	-29.7%	-22.6%	-26.2%
Clc1ccccc1/C=N/NC1=Nc2cccc3cccc1c23	2.7%	-1.8	-28.5%	2µM*	-4.2%
CCOc1ccc(C(Nc2cccnc2)c2cc(Cl)c3cccnc3c2O)cc1 (configuration not stated)	-1.7%	-25.1	-6.2%	-4.9%	-25.2%
COc1ccc(S(=O)(=O)c2cn(C)c3cc(N4CCOCC4)c(F)cc3c2=O)cc1	1.1%	.	-0.6%	-2.3%	-8.6%
COc1cccc(CNCc2cccn2-c2nnc(N3CCN(c4ccccc4)CC3)s2)c1	-3.7%	.	-12.8%	?	-17.6%
CCN(C(=O)c1cc2c(s1)-c1c(C)cccc1OC2)c1ccccc1F	1.2%	.	-20.4%	?	?
COC(=O)CN1C(=O)CSc2ccc(S(=O)(=O)Nc3cccc(Br)c3)cc21	-4.3%	.	-14.4%	13.1%	-2.0%
O=C(O)CCc1ccc(-c2ccccc2)n1-c1cccc(Br)c1	-2.3%	.	-14.2%	-24.0%	?
Cc1ccc(C)c(N2CCN(C(=O)c3cc4c(=O)n(Cc5cccnc5)ccc4nc3C)CC2)c1	5.2%	.	-3.4%	-13.7%	2.1%
COC1CCN(C(=O)c2ccc3oc(Cc4ccc(Cl)cc4)nc3c2)CC1	.	0.2	.	.	-15.0%
O=C(Cc1csc(N2CCOCC2)n1)N/N=C/c1ccc(O)c(O)c1O	31.6µM*	-60.8*	?	15.8µM*	-17.5%
NC(=O)c1c(NC(=O)c2noc3c2CCCC3)sc2c1CCCC2	?	.	-26.0%	28.2µM*	1.9%
COc1ccccc1NC(=O)c1cc2c(-c3ccccc3)nn(-c3ccccc3)c2s1	?	.	-24.3%	-4.3%	-23.9%
CN(C)c1ccc(N/C=C/C(=O)C(C)(C)C)cc1	?	-29.1	?	15.8µM*	-18.0%
CN(C)c1cc(N/N=C\c2ccccc2)nc(N(C)C)n1	2.5%	-39.1*	?	?	?
Cc1c(C#N)c(N)nc(Cl)c1C#N	-14.8%	1.4	-7.9%	-11.1%	?
O=C(N/N=C/c1ccc(O)c(O)c1)c1ccc(CSc2cccc3cccnc23)cc1	11.7%	-2.4	22.4µM*[quencher]	?	-13.1%
CC(=O)c1cccc(Nc2nc(-c3cccc([N+](=O)[O-])c3)cs2)c1	3.9%	-2.0	7.08µM*[quencher]	3.98µM*	-14.0%
Clc1nssc1=Nc1ccccc1	39.8µM*	4.0	-22.7%	28.2µM*	-12.8%
Clc1ccccc1OCCSc1nnc(-c2cccs2)o1	-5.0%	.	-21.5%	?	-16.4%
CN1c2ccccc2C(C)(C)C12C=Nc1c(cc(N3CCOCC3)c3ccccc13)O2 (configuration not stated)	-3.9%	-65.9*	?	?	?
O=C(Nc1ccc(-c2csc(Nc3ccccc3)n2)cc1)c1cc([N+](=O)[O-])cc(C(F)(F)F)c1	0.2%	-3.9	3.98µM*[quencher]	3.55µM*	?
COc1ccc2[nH]cc(CCNc3ncncc3-c3cccc(NS(C)(=O)=O)c3)c2c1	.	2.2	.	.	.
CCCC[C@]12Cc3ccccc3C(O1)c1c(cc(-c3ccccc3)oc1=O)O2	.	-31.5*	.	.	.
SMILES	Tau fibril FP	FBPA coupling cs	Tau fluor cs	Tau ThT inhib	USP1 inh
N#CC1=C(N)Oc2ccccc2C12C(=O)Nc1n[nH]c(-c3ccccc3)c12 (configuration not stated)	2.0%	0.6	-2.7%	-4.1%	-8.2%
Cn1c(=O)c2c(nc(CN3CCN(c4ccccc4F)CC3)n2Cc2ccc(F)cc2)n(C)c1=O	-6.0%	.	-17.8%	?	-15.6%
O=C1/C(=N\S(=O)(=O)c2cccs2)C([n+]2ccc(CCCc3ccccc3)cc2)=C([O-])c2ccccc21	3.3%	-35.1*	?	2.82µM*	-7.0%
O=C(Cc1cccs1)N1CCN(c2ccc(F)cc2)CC1	-2.3%	0.0	-7.9%	-9.6%	-13.9%
COC(=O)c1ccc(NC(=O)c2cc3cc4ccc(OC)c(Cl)c4nc3s2)cc1	1.7%	.	2.5%	?	-19.1%
O=C(NCC(c1cccnc1)N1CCN(c2ccccc2F)CC1)c1ccc(F)cc1 (configuration not stated)	-1.5%	.	-4.4%	-4.0%	-6.0%
O=C(Nc1csc([N+](=O)[O-])c1)Nc1ccccc1Cl	-0.1%	-3.2	25.1µM*[quencher]	.	-14.0%
COc1cc(N(C(C)=O)c2ccc(O)cc2)c2ncccc2c1	.	.	.	.	-11.6%
COc1ccccc1CNS(=O)(=O)c1ccc2c(c1)CC(C)N2C(C)=O (configuration not stated)	-3.1%	.	-1.1%	-0.3%	-17.7%
COc1ccc(C2C=C(Nc3ccccc3)C(=O)N2c2ccccc2)cc1OC (configuration not stated)	?	0.4	-25.2%	12.6µM*	-12.5%
Cc1nc2ccccc2c2c(N)c3ccccc3n12	?	0.1	-22.5%	10µM*	-21.2%
O=[N+]([O-])c1cccn2cc(-c3ccc(Br)cc3)nc12	9.8%	4.1	-13.8%	5.01µM*	-12.4%
CCOC(=O)c1nc(Nc2ccc(Nc3ccccc3)cc2)c2ccccc2n1	5.3%	-2.8	7.08µM*[quencher]	5.01µM*	-24.5%
Cc1ccc2nc(Nc3ccc4[nH]c(=O)[nH]c4c3)c(-n3nc(C)cc3C)nc2c1	15.0%	1.8	11.2µM*[quencher]	?	-23.4%
Cc1ccc(/C=C2\SC(=S)N(Cc3ccccc3)C2=O)o1	?	-15.9	?	15.8µM*	-26.1%
CCOC(=O)c1c(C)oc2c1cc(O)c1ccccc12	?	-14.5	-25.9%	?	-1.3%
COC(=O)/C=C/c1ccc2c(c1)OCO2	-1.9%	-0.1	2.8%	-3.1%	-20.5%
COC(=O)c1ccc(N=Nc2ccccc2)cc1	-1.4%	2.4	-10.3%	14.1µM*	-4.5%
N#C/C(=C1\C(=O)Nc2c(Cl)cc(Cl)cc21)c1nnc2n1CCCCC2	?	-37.7*	-24.7%	15.8µM*	-21.0%
CCc1ccc(-c2nc3c(c(SCc4ccc(F)cc4)n2)Cc2c(CO)cnc(C)c2O3)cc1	-2.5%	.	-8.0%	-8.9%	-0.4%
Cc1ccc(Sc2c(C)nn(C(=O)COc3ccccc3Br)c2C)cc1	-1.4%	.	-6.3%	?	-14.0%
CC1(C)OC(c2ccccc2)=C/C(=C\C=N\NC(=O)c2ccncc2)O1	?	-0.9	?	11.2µM*	-10.7%
CCN(CC)c1ccc(NC(=O)COC(=O)C23CCC(=O)N2c2ccccc2S3)cc1 (configuration not stated)	?	-32.1*	-19.6%	-10.6%	-14.8%
CCCCC(=O)Nc1cccc(OCc2cc(=O)n3ccccc3n2)c1	-7.3%	.	-3.8%	0.3%	-14.7%
CCCCN1C(=O)C(O)(c2c(C)[nH]c3ccccc23)c2ccccc21 (configuration not stated)	4.2%	.	-25.5%	-11.7%	-12.7%
